The record followed here is PubChem BioAssay (NCATS).

Records with an inconclusive call do not appear. Active and inactive are the calls of the source. The call rests on the fitted dose curve; in most records, active means well fitted curve in the direction sought with a large enough effect; inconclusive means small, poorly fitted or top-dose-only effect, or another doubt; inactive means no such curve, though single readings can be large; an effect the other way counts as inactive or inconclusive.
On the % scale 0 is the no-effect control and ±100 the full control effect; potency means the concentration at half of the fitted maximal effect.

The subject of the first experiment is astro (control astrocytes). Kind of experiment: Drug repurposing screens with cells derived from glioblastoma tumor samples (AID 1345199). Further: nearly all actives have a fitted effect of over 40% in size. The conditions noted are these: viability, ATP luminescence, 48 h; series mostly up to 45.9 µM; activity, negative = cell killing: at the top concentration. An outline of the steps:
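Primary testing used CD133+ neurospheres from four GBM patients, seven concentrations, 48 h exposure and ATP-based viability; confirmation added three slower-growing patient lines.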
As to `CC[C@H](C)C(=O)O[C@H]1C[C@H](O)C=C2C=C[C@H](C)[C@H](CC[C@@H](O)C[C@@H](O)CC(=O)O)[C@H]21`, the “activity, negative = cell killing” value is -7.28% (inactive).
The same measure, in the same setting: for `CC(C)CN(C[C@@H](O)[C@H](Cc1ccccc1)NC(=O)O[C@H]1CO[C@H]2OCC[C@H]21)S(=O)(=O)c1ccc(N)cc1` the value was -20.4% (inactive); for `CCC(=O)OCC(=O)[C@@]1(OC(=O)CC)[C@@H](C)C[C@@H]2[C@H]3CCC4=CC(=O)C=C[C@]4(C)[C@@]3(F)[C@@H](O)C[C@@]21C`, -8.5% (inactive); for `COc1cc2c(cc1OC)CC(=O)N(CCCN(C)C[C@H]1Cc3cc(OC)c(OC)cc31)CC2`, -16.8% (inactive).
Take `Clc1ccc(COC(Cn2ccnc2)c2ccc(Cl)cc2Cl)c(Cl)c1` (stereo not given): the “activity, negative = cell killing” value was -29.4% [at 21.2 µM] (inactive).
With `Fc1ccc(C(c2ccc(F)cc2)N2CCN(CC=Cc3ccccc3)CC2)cc1`, the Potency is 35.5 µM (active).
Take `O=C(O)c1nc(=O)[nH]c(=O)[nH]1`: the “activity, negative = cell killing” value is -8.82% (inactive).
Still for that read-out and setting: the value for `N#Cc1c(N(CC(=O)O)CC(=O)O)sc(C(=O)O)c1CC(=O)O` was -9.05% (inactive); that for `CCC[C@H](N[C@@H](C)C(=O)N1[C@@H]2CCCC[C@H]2C[C@H]1C(=O)O)C(=O)OCC` was -16% (inactive).
The same measure, in the same setting: the value for `NCC1CCC(C(=O)O)CC1` (stereo not given) was -11.1% [at 21.2 µM] (inactive).
Still for that read-out and setting: the value for `CC(C)(CO)[C@@H](O)C(=O)NCCC(=O)O` was -12.3% (inactive).
Turning to `CC[C@H]1OC(=O)[C@H](C)[C@@H](O[C@H]2C[C@@](C)(OC)[C@@H](O)[C@H](C)O2)[C@H](C)[C@@H](O[C@@H]2O[C@H](C)C[C@H](N(C)C)[C@H]2O)[C@](C)(O)C[C@H](C)C(=NOCOCCOC)[C@H](C)[C@@H](O)[C@]1(C)O`, the “activity, negative = cell killing” value was 7.95% (inactive).
Turning to `CN1CC(=O)N2C(Cc3c([nH]c4ccccc34)[C@H]2c2ccc3c(c2)OCO3)C1=O` (stereo not given in full), the “activity, negative = cell killing” value is -26.3% (inactive).
On the same count and under the same terms, for `CN1CCN2c3ncccc3Cc3ccccc3C2C1` (stereo not given) the value was -26% (inactive).

Test system in the next experiment: not listed separately
Nature of the experiment: qHTS assay to identify inhibitors of the type 1 interferon - major histocompatibility complex class I in skeletal muscle: Counter screen cell viability and HiBit confirmation (AID 1347412). Further: nearly all actives have a fitted effect of over 60% in size. The conditions noted are these: iHSKM muscle cells + IFN-b, HiBiT or CellTiter-Glo, 24 h; HiBiT. An outline of the steps:
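HLA-B*08:01–HiBiT knock-in immortalized human myoblasts (C25cl48) stimulated with 4.0 ng/ml human IFN-beta and dosed with compound in a 12-point 1:3 titration (top final 46 uM). After 24 hrs at 37 C, HiBiT lytic luminescence or CellTiter Glo ATP read out.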
`COc1cc2nccc(Oc3ccc(NC(=O)Nc4ccc(F)cc4F)c(F)c3)c2cc1OC`: the Potency was 8.83 µM (active).
Consider `CC(C)Oc1cc(Nc2nc(N[C@@H](C)c3ccc(F)cn3)ncc2Cl)[nH]n1`, for which the Potency is 9.91 µM (active).
In the case of `COc1c(C)cnc(Cn2cnc3c(Cl)nc(N)nc32)c1C`, the Potency is 0.222 µM (active).
On to `CC1(C)CC(=O)c2c(C(F)(F)F)nn(-c3ccc(C(N)=O)c(NC4CCC(O)CC4)c3)c2C1` (stereo not given), for which the Potency is 0.0701 µM (active).
Take `Cc1cccc(Nc2nc(N[C@@H]3CCCC[C@H]3N)ncc2C(N)=O)c1`: the Potency was 15.7 µM (active).

Staying with this experiment, now noted: iHSKM muscle cells + IFN-b, HiBiT or CellTiter-Glo, 24 h; Viability.
Consider `COc1cc2nccc(Oc3ccc(NC(=O)Nc4ccc(F)cc4F)c(F)c3)c2cc1OC`, for which the Potency was 7.87 µM (active).
Consider `COc1ccc(-c2ccc3ncc4c(c3c2)n(-c2ccc(N3CCNCC3)c(C(F)(F)F)c2)c(=O)n4C)cn1`, for which the Potency is 4.43 µM (active).
Still for that read-out and setting: the value for `CN(C)CCN(C)C(=O)c1ccc(NC(=O)Nc2ccc(-c3nc(N4CCOCC4)c4ccn(CC(F)(F)F)c4n3)cc2)cc1` was 1.11 µM (active).

Still in this experiment, the particulars now being: iHSKM muscle cells + IFN-b, HiBiT or CellTiter-Glo, 24 h; Viability; at 45.9 µM (top of the series).
With `Fc1ccc(CNc2ncnc3ccc(F)cc23)cc1`, the activity change, negative = inhibition is 2.98% (inactive).
Still for that read-out and setting: the value for `CNC(=O)c1cc(COc2nnc(Nc3ccc(Cl)cc3)c3ccoc23)ccn1` was -24.9% (inactive).
Same read-out and setting: the value for `O=C(Nc1cccc(Cl)c1)Nc1ncc(CCNc2ncnc3ccsc23)s1` was 8.48% (inactive).
On to `COc1ccc2nc3cc(Cl)ccc3c(Nc3cc(CN4CCCC4)c(O)c(CN4CCCC4)c3)c2n1`, for which the activity change, negative = inhibition was -8.41% (inactive).
Regarding `NC1(C(=O)N[C@@H](CCO)c2ccc(Cl)cc2)CCN(c2ncnc3[nH]ccc23)CC1`, the activity change, negative = inhibition is -19.1% (inactive).
Same read-out and setting: for `OC(c1cc(C(F)(F)F)nc2c(C(F)(F)F)cccc12)C1CCCCN1` (stereo not given) the value was -12.8% (inactive); for `CCc1cc(-c2n[nH]c(C)c2-c2ccc3c(c2)OCCO3)c(O)cc1O`, -3.79% (inactive).
As to `O=C1CN2Cc3c(ccc(Cl)c3Cl)N=C2N1`, the activity change, negative = inhibition was -3.92% (inactive).
